MazEF act – activators of E. coli MazEF toxin-antitoxin RNase, primary screen, biochemical, fluorescence, uHTS | Endoribonuclease toxin MazF (Escherichia coli (strain K12)), P0AE70 | FAM/BHQ RNA-DNA oligo cleavage fluorescence, 5 h | activation, % at 20 µM | 350,000 compounds, 0.32% hits | AID 504720, 2011; in the data active = activation above about 50%
Target sequence (P0AE70 whole entry, looked up): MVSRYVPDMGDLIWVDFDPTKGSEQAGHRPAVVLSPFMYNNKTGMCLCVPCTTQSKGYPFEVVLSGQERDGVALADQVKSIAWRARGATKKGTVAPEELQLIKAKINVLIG
Mtb FBA inh – Mtb FBA enzyme inhibitors, primary screen, biochemical, fluorescence, strain H37Rv; purified M. tuberculosis FBA, fluorescence read-out; inhibition, % at 1 µM; 360,000 compounds, 2.3% hits; AID 588726, 2011; in the data active = inhibition above about 27%;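 also: 0% = vehicle and 100% = reference inhibitor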
Target sequence (P9WQA3 whole entry, looked up): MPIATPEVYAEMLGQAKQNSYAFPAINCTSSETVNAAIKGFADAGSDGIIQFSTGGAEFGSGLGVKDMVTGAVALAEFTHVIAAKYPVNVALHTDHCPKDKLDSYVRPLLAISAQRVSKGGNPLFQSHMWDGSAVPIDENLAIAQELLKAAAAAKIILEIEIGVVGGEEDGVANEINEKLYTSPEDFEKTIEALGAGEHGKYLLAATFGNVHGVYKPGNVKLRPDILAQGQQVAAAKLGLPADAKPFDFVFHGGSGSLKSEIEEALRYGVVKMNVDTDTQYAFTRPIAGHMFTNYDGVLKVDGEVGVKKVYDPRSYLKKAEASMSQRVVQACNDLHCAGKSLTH
CCHFV vOTU inh – CCHFV vOTU protease inhibitors, primary screen, biochemical, Pep-AMC substrate, fluorescence; Crimean-Congo hemorrhagic fever virus L polyprotein viral ovarian tumor (vOTU) protease …; inhibition, % at 11.5 µM; 370,000 compounds, 0.55% hits; AID 651958, 2012; also: 0% = vehicle wells with enzyme and 100% = no enzyme wells
GDH-TPI counter – GDH-TPI coupling enzyme inhibitors, primary screen, artefact control for M. tuberculosis FBA inhibitor project, biochemical, absorbance, full deck | 360,000 compounds, 1.2% hits | AID 588335, 2011 | GDH-TPI coupled enzyme counterscreen, NADH absorbance | inhibition, % at 4.8 µM;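 also: 0% = DMSO wells and 100% = wells lacking the enzyme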
Mtb betalactam – beta-lactam sensitization of Mtb H37Rv, H37Rv; M. tuberculosis H37Rv growth with meropenem, percent inhibition; 330,000 compounds, 0.27% hits; inhibition, % at 25 µM; call rule not given here;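 also: growth measured after seven days incubation then overnight dye step; 0% = bacteria only wells and 100% = bacteria with antibiotic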
Starred values were filed as active, the others as inactive; ? = inconclusive; · = no result shown; + = active, no number. This is a sample that favours compounds with a hit; in the whole collection about 4% have one here. Rule as the data show it, unless noted: active = inhibition above about 30%; inactive = the rest.

SMILES	MazEF act	Mtb FBA inh	CCHFV vOTU inh	GDH-TPI counter	Mtb betalactam
O=C(O)CN1C(=O)C(=O)N(Cc2ccc(C(F)(F)F)cc2)C1=O	-6	4	8	11	1
Cc1cccc(C(=O)N2N=C(c3ccc(NS(C)(=O)=O)cc3)CC2c2cccs2)c1 (stereo not given)	-1	1	-14	12	-4
COc1ccccc1[C@H]1C(c2ccccc2)=NN(c2ccccc2)[C@@H]1CO	-2	79*	·	5	·
CN(C)c1ccc(/C=C(/NC(=O)c2ccccc2Cl)C(=O)NCCN2CCOCC2)cc1	-3	-2	8	42*	-6
CCNc1cc2n(c(=O)n1)CCc1cc(OC)c(OC)cc1-2	2	20	-19	26	-1
Oc1cccc2ccc(/C=C/c3cccs3)nc12	18	-2	3	31*	100
CCOC(=O)N1CCN(CC(=O)c2ccc(O)c(C)c2O)CC1	7	-3	-4	1	-4
COc1cc(/C=C(/C(=O)c2cccs2)c2nc3ccccc3[nH]2)cc(OC)c1O	10	-12	0	43*	29
CCCCCCCCN1C(=O)[C@@H](CC(=O)NCC2CCCCC2)C[C@@]2(C(=O)OC)C1=C[C@H](C(C)(C)C)O[C@@H]2C	·	·	5	·	·
COc1ccc(/C=C/C(=O)Nc2c(C(=O)O)[nH]c3ccccc23)cc1OC	-4	1	23	31*	3
CC1(C)Cc2c(c(N3CCOCC3)nc3sc4c(NCCN)ncnc4c23)CO1	-4	12	-3	47*	·
CCN1C(=O)CSc2ccc(C(=O)NCc3ccc(OC)cc3)cc21	-1	-4	-9	-12	-7
O=C1OCCN1C(=O)[C@H]1[C@H](c2ccccc2)C(c2ccc(F)cc2)=NN1c1ccc(Br)cc1	-6	35*	7	24	·
Cc1cc(N(CCCl)CCCl)ccc1C=NNC(=O)Cc1cc(=O)oc2cc(O)ccc12	-8	169*	-139	59*	·
S=c1[nH]c2ccc(Cl)cc2[nH]1	-2	2	10	13	7
Cc1cc(=O)oc2cc(OC(=O)c3ccco3)ccc12	3	194*	-356	-3	·
O=C(Cc1ccccc1)Nc1ccc2oc(-c3cccnc3)nc2c1	8	112*	-25	4	37
COc1ccccc1C=NN=C1c2ccccc2-c2ccccc21	1	2	12	-6	·
CCCOc1nccc2c1n(C)c(=O)n2C	·	·	-4	·	·
O=S1(=O)c2c(cccc2N2CCSCC2)Oc2ccccc2CN1Cc1cn(Cc2ccccc2C(F)(F)F)nn1	·	·	-2	·	·
O=C(OCC(=O)N1CCOCC1)c1ccc(O)cc1	10	+	-21	14	-3
Cc1ccccc1NC(=O)OC1CC2CC1[C@H]1CCCCN1[C@H]2Cc1ccccc1 (stereo not given in full)	·	·	16	·	·
Cc1ccc(-c2c(C(=O)NC3CCCC3)oc(=O)c3ccccc23)cc1	·	·	13	·	·
Cc1cc(C)n2c(SCC(O)=C(C#N)c3nc4ccccc4[nH]3)nnc2n1	-3	2	15	21	·
O=C(OC12CCCN(C1)/C(=C/c1cccc(Cl)c1)C2)c1cccc(F)c1 (stereo not given)	·	·	10	·	·
SMILES	MazEF act	Mtb FBA inh	CCHFV vOTU inh	GDH-TPI counter	Mtb betalactam
CC(C)(C)C(=O)Nc1ccc(/C=C/C(=O)c2ccco2)cc1	0	2	-8	49*	44
COC(=O)C1CN(Cc2ccc(C)cc2)CCS(=O)(=O)N1Cc1cn(Cc2ccc(Cl)cc2)nn1 (stereo not given)	·	·	10	·	·
COC(=O)Cc1nnn2c1[C@@H](C)[C@@H](c1ccccc1Br)OC[C@@H]2c1ccccc1	·	·	-2	·	·
COc1ccc(-c2nnc(SCc3nnc(-c4ccccc4)o3)n2-c2ccccc2)cc1	69*	1	-8	6	3
CCCCCCCCN1C(=O)[C@@H](CC(=O)NCCC(C)C)C[C@@]2(C(=O)OC)C1=C[C@H](C(C)(C)C)O[C@@H]2C	·	·	6	·	·
O=C(NC1CCCCN(Cc2ccc(Cl)cc2)C1=O)c1ccccc1-c1ccc(Cl)c(Cl)c1 (stereo not given)	·	·	1	·	·
CCOC(=O)Cc1csc(NS(=O)(=O)c2ccc3c4c(cccc24)C(=O)N3CC)n1	-4	-1	8	9	-14
CC(C)(C)NC(=O)CN(C(=O)C1(C)CC(=O)N=C2C=CC=CN21)C1CCCC1 (stereo not given)	2	120*	-121	19	-25
Cc1ccc(COC(=O)c2nn(C)c(=O)c3ccccc23)cc1	-1	3	-4	-7	-11
Nc1ccc2nc(-c3cccc(-c4nc5ccc(N)cc5[nH]4)c3)[nH]c2c1	-9	0	6	27	-9
C#CCOCCOCCOCCNc1nc(N2CCN(C(=O)[C@H]([C@@H](C)CC)n3cc([C@@H](N)Cc4ccc(O)cc4)nn3)CC2)nc(N2CCN(C(=O)[C@H]([C@@H](C)CC)n3cc([C@@H](N)Cc4ccc(O)cc4)nn3)CC2)n1	51*	1	-6	4	64
O=S1(=O)CCN2C=C(Cl)C=C(Cl)C2=N1	5	140*	-162	8	-4
CC1(c2ccc3ccccc3c2)NC(=O)N(CC(=O)N2CCCC(C(F)(F)F)C2)C1=O (stereo not given)	-2	2	5	0	-4
Cc1c2c(n3c(nc4ccccc43)c1C#N)N(CCN(C)C)CC2	3	+	-183	-2	-2
Cc1ccc(C(=O)NNC2=Nc3cccc4cccc2c34)cc1	86*	1	-3	14	94
O=c1cc2c(=O)oc3cc(O)c(O)oc3c2c(O)c1O	55*	3	1	1	·
COc1cc(/C=N/Nc2ccc(S(N)(=O)=O)cc2[N+](=O)[O-])cc(OC)c1O	6	-23	10	42*	-8
O=C(c1ccc(Cl)nc1)N1CCN(S(=O)(=O)c2ccc(Cl)cc2)CC1	6	1	-19	0	-8
COC(=O)Cn1c2nc3ccccc3nc2c2cccc(C)c21	-2	-1	8	30	10
CO[C@H]1C=CO[C@@]2(C)Oc3c(C)c(O)c4c(O)c(c(C=NN5CCN(C)CC5)c(O)c4c3C2=O)NC(=O)C(C)=CC=C[C@H](C)[C@H](O)[C@@H](C)[C@@H](O)[C@@H](C)[C@H](OC(C)=O)[C@@H]1C	-34	-13	23	40*	100
COCCn1c(SCC(=O)Nc2cc(C)nn2-c2ccccc2)nnc1-c1ccncc1	-12	-1	23	3	-3
NC(=O)c1cc2c3ccccc3ccn2c1-c1ccccc1	51*	-3	17	-3	73
Nc1nc(Nc2cccc(F)c2)nc(N2CCOCC2)c1[N+](=O)[O-]	-3	-2	7	37*	-4
CCOC(=O)CSc1nc2ccc(C)cc2cc1C#N	296*	2	-14	10	7

Screens: PubChem, several laboratories
